gsp agonist: gsp mutant agonism; gsp mutant cells, cAMP HTRF, 30 min; Potency, µM (highest dose often 76.9 µM), inactives show top-dose activation (cAMP increase), most hits filed as activators; 340,000 compounds, 0.13% hits; AID 624287; active = well fitted activation curve with a large enough effect; inconclusive = small, poorly fitted or top-dose-only effect, or another doubt; inactive = no such curve, though single readings can be large or run the other way; cell line not stated here;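 also: phosphodiesterase inhibitor Ro 20-1724 added with compounds to block cAMP breakdown; potency is read from the fitted curve at half-maximal effect; nearly all actives have a fitted effect of over 60% in size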
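Cells in DMEM/10% FBS with G418 were pretreated with compounds in DMSO plus […] (300 uM stock) for 30 min at 37C. cAMP was measured by HTRF (cAMP-d2 plus anti-cAMP antibody-K) after 30 min at room temperature.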
RXFP1 ag: activates the human relaxin receptor RXFP1 | Q9HBX9 | HEK293T-RXFP1 cAMP TR-FRET, 30 min; response scale: percent of porcine relaxin response, buffer zero | Potency, µM (doses to about 57.5 µM), inactives show at the highest dose activation, usual class: activators | 370,000 compounds, 0.3% hits; active = well fitted activation curve with a large enough effect; inconclusive = small, poorly fitted or top-dose-only effect; also: potency is read from the fitted curve at half-maximal effect; % is scaled to controls: 0 for no effect and ±100 for the full control effect; nearly all actives have a fitted effect of over 60% in size
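HEK293T cells stably expressing RXFP1 were pretreated with the PDE4 inhibitor Ro 20174, exposed to compounds for 30 min at 37C, lysed, and cAMP was read by TR-FRET. Data normalized to buffer (basal) and 29 nM porcine relaxin (100%).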
gsp antag: antagonizes gsp, the McCune-Albright syndrome mutation. gsp-mutant cells, cAMP HTRF, 30 min. Potency, µM (doses to about 76.9 µM), for inactives: top-dose activity change, negative = inhibition, usual class: inhibitors. 340,000 compounds, 0.4% hits. AID 624288; calls by dose curve; cell line not stated here;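 also: intracellular cAMP measured with PDE inhibitor Ro 20-1724 present during compound exposure; potency is read from the fitted curve at half-maximal effect; % is scaled to controls: 0 for no effect and ±100 for the full control effect; nearly all actives have a fitted effect of over 65% in size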
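HTRF cAMP measurement after 30 min RT detection following 30 min, 37C compound treatment alongside […] (added as 300 uM solution) in G418-selected cells seeded at 2000/well and grown 16–24 h.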
RXFP1 antagonist: antagonists of human relaxin receptor RXFP1 | AID 1259400 | activity change, negative = inhibition, % at 57.5 µM | HEK293-RXFP1, relaxin-stimulated cAMP HTRF, 30 min; stronger effect = lower value | 350,000 compounds, 0.59% hits | Q9HBX9;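 active = activity change of -60% or lower, but not beyond a set lower limit; inconclusive = change between -60% and -40%, or beyond the set limit; inactive = change above -40%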; also: % is scaled to controls: 0 for no effect and ±100 for the full control effect
TSHR antagonist: antagonists of human thyroid stimulating hormone receptor; P16473; TSHR-expressing cells, TSH-stimulated cAMP HTRF, 2 h; stronger effect = lower value; activity change, negative = inhibition, % at 11.5 µM; 330,000 compounds, 0.2% hits;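 active = activity change below a set negative limit, meaning inhibition stronger than a set level, cut at about -70% in these data; inconclusive = activity change between two set negative limits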; also: % is scaled to controls: 0 for no effect and ±100 for the full control effect
Target sequence (P16473 whole entry, looked up): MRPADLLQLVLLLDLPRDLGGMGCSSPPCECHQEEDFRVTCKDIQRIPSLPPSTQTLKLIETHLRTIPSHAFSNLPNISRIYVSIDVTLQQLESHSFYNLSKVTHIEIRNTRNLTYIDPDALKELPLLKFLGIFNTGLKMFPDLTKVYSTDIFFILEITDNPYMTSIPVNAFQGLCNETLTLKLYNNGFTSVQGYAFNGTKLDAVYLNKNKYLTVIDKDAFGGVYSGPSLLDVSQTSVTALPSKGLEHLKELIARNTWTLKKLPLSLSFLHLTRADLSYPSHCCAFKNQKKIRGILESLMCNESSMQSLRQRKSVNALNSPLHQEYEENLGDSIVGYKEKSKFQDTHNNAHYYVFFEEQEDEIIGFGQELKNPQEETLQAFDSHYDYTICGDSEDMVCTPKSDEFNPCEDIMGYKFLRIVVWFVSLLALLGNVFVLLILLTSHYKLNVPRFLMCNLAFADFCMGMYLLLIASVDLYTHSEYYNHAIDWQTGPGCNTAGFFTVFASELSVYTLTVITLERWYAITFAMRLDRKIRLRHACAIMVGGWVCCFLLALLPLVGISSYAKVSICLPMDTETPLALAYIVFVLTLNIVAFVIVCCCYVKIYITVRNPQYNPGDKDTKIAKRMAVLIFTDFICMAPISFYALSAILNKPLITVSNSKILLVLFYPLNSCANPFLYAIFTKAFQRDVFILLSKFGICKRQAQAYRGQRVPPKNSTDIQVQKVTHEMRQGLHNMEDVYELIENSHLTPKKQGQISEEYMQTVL
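Cell-based HTRF cAMP assay; TSHR cells + compound, TSH EC80 (4nM final), 2 h, 37 deg C. Lysis with anti-cAMP cryptate and cAMP-d2, 30 min RT, read 665/620 nm.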
* hit, by the source's call; ? = inconclusive; nt = no result shown; ! = not confirmed by another sample; [ ] = remark or other dose. Rows were chosen to be rich in hits. Some 1% of all compounds tested hit in one or more screens of this group.

SMILES	gsp agonist	RXFP1 ag	gsp antag	RXFP1 antagonist	TSHR antagonist
Clc1cccc(Cl)c1/C=C/c1nc2ccccc2[nH]1	-1.1%	5.1%	28.2µM*	5.5	18.7
Cc1ccc(C)c(Cn2c(=O)n(CCCCC(=O)NCc3ccc4c(c3)OCO4)c(=O)c3ccccc32)c1	nt	5.1%	nt	nt	nt
CCc1ccc2occ(CC(=O)Nc3sc4c(c3C(=O)OC)CCC4)c2c1	nt	-2.6%	nt	-24.9	nt
Cn1cccc1/C=N/n1c(-c2ccc(C(C)(C)C)cc2)n[nH]c1=S	-30.6%	4.9%	-18.5%	-64.3*	14.2
Cc1ccc(NC(=O)CSc2ccccc2NC(=O)c2ccccc2)cc1Cl	12.4%	0.9%	-7.9%	0.6	0.8
CCN(CC)C(=O)c1ccc2c(=O)n(CCOC)c(=S)[nH]c2c1	15.2%	-2.3%	-2.8%	6.9	1.2
Cc1ccc(C)c(N2CCN(C(=O)C3CCN(c4nc5ccc(C)cc5[nH]4)CC3)CC2)c1	nt	3.9%	nt	-69.2*	nt
COc1ccc(-c2nc(CSCC(=O)N3CCN(c4ccccc4)CC3)c(C)o2)cc1	nt	-1.3%	nt	-35.0	nt
COc1ccccc1N1CCN(C(=O)c2c(C)oc3ncn(C)c(=O)c23)CC1	nt	1.5%	nt	nt	nt
CCOC(=O)c1sc(N2C(=O)c3oc4ccc(F)cc4c(=O)c3C2c2ccc(O)cc2)nc1C (stereo not given)	nt	-3.9%	nt	-6.9	nt
Cc1ccc(NC(=O)c2cc(N3C(=O)C=CC3=O)ccc2N2CCOCC2)cc1Cl	2.2%	-0.5%	18.4%	-71.4*	-20.8
Cc1ccc(NC(=O)CC2Sc3ccccc3NC2=O)c(Br)c1 (stereo not given)	nt	1.2%	nt	nt	nt
Cc1ccc(-c2nc3cc(N)ccc3o2)c(C)c1	31.6µM*	17.4%	16.4%	2.1	-9.6
COc1cc(C2C(C(C)=O)=C(O)C(=O)N2CCN2CCOCC2)ccc1O (stereo not given)	?	1.0%	3.7%	1.5	-5.2
N#Cc1c2n(c3c(N)ncnc13)CCCCC2	45.5%[15.4 µM]	17.8µM*	12.4%	3.6	-3.5
COCCN(CCOC)c1ncnc2c1c(-c1ccccc1)cn2-c1ccc(C)c(Cl)c1	nt	?	nt	14.0	nt
CSc1nc(-c2cccs2)c(C#N)c(=O)[nH]1	111.9%[15.4 µM]	14.1µM*	17.8%	23.0	14.5
CCOc1ccc(Oc2ccc(Cl)cc2NC(=O)C2=COCCO2)cc1	0.3%	-0.4%	-6.7%	-5.6	-2.0
CC(C)c1ccc2c(c1)C(N1CCNCC1)Cc1ccc(F)cc1S2 (stereo not given)	-1.9%	nt	15.7%	-71.7*	nt
COC(=O)c1ccc(OC)c(CN2C(=O)N(c3ccc(C(C)=O)cc3)S(=O)(=O)c3ccccc32)c1	nt	2.4%	nt	nt	nt
O=C1C2C3C=CC(CO)(O3)C2C(=O)N1c1ccccc1-c1ccccc1 (stereo not given)	10.7%	1.0%	5.0%	-11.1	-73.2*
CNC(=O)NC(=O)CSc1nc(-c2cccs2)c(C#N)c(=O)[nH]1	?	14.1µM*	0.2%	43.3	95.8
COc1ccc(OC)c(CNC(=O)NCc2noc3ccc(C)cc23)c1	nt	0.9%	nt	-9.4	nt
Cc1ccc(S(=O)(=O)NCCNS(=O)(=O)c2ccc(C)cc2)cc1	14.6%[15.4 µM]	-2.8%	-18.2%	-10.8	-82.9*
O=C1NN=C(c2ccc(Br)cc2)CC1c1ccc(Cl)cc1 (stereo not given)	-19.6%	2.1%	-2.5%	-60.5*	-14.1
SMILES	gsp agonist	RXFP1 ag	gsp antag	RXFP1 antagonist	TSHR antagonist
Cc1cc(C)nc(NS(=O)(=O)c2ccc(NC(=O)COc3ccc(C(C)(C)C)cc3)cc2)n1	nt	-0.5%	nt	-85.6*	nt
COc1ccc(C(=O)/C=C/C(=O)N(CC(=O)NC2CCCCC2)Cc2ccccc2)c(O)c1	-5.5%	-1.4%	-2.2%	-64.2*	-45.1
O=Cc1s/c(=N\S(=O)(=O)c2ccccc2)n(CCCCl)c1Cl	-32.3%	1.3%	-2.5%	?	-70.1*
Cc1ccc(NC(=O)C2SC(=Nc3ccccc3)C(C(=O)Nc3ccc(Cl)cc3)=C2N)cc1 (stereo not given)	-9.5%[15.4 µM]	-0.7%	-7.7%	-66.4*	-13.0
O=C(NCc1ccccc1Cl)c1cnc(N2CCCCC2)c2ccccc12	nt	12.5%	nt	-36.6	nt
CC1C(=O)N(Cc2cn(CC3CCCCC3)nn2)CCS(=O)(=O)N1Cc1ccc(-c2cccc(CO)c2)cc1 (stereo not given)	-38.0%	nt	nt	-1.8	nt
O=C(Nc1nnc(C2CC2)s1)c1ccc(Cl)c(S(=O)(=O)N2CCc3ccccc3C2)c1	1.8%[15.4 µM]	-0.4%	-8.2%	-13.3	-90.4*
C=CCNC(=S)Nc1sc2c(c1C(=O)OCC)CC(C(C)C)OC2 (stereo not given)	?	2.4%	7.5%	-95.6*	8.5
COC(=O)c1cc(Br)c(=O)n(-c2ccccn2)c1	0.0%	6.5%	-10.5%	-3.1	13.6
Cc1ccc(-n2ncc(C(=O)NCc3ccco3)c2C2CCN(C(=O)OC(C)(C)C)CC2)c(C)c1	nt	-0.3%	nt	-24.9	nt
O=C(O)c1ccccc1NN=Cc1ccccc1	27.6%	nt	25.1µM*	?	nt
COc1ccc(CCNC(=O)Cn2nc(C)c3c(C)n(-c4ccc(C)cc4)nc3c2=O)c(OC)c1	nt	4.4%	nt	-28.5	-25.6
Cc1ccc(NC(=O)Cc2ccc(-n3c(C)nc4cccnc43)cc2)cc1C	nt	4.5%	nt	-12.7	nt
Cc1cnc(NC(=O)Cc2ccccc2Cl)s1	-39.0%	2.4%	5.6%	-64.3*	-9.5
COc1ccc(-c2nc3sc(CCNC(=O)C(=O)Nc4cccc(NC(C)=O)c4)c(C)n3n2)cc1	nt	7.1%	nt	-12.7	nt
COCCNc1c2c(nc3c(-c4ccccc4)c(C)nn13)CCCC2	6.9%	-2.8%	35.5µM*	-27.6	-7.6
CCn1c(CN2CCN(c3cccc(Cl)c3)CC2)nc2c1c(=O)[nH]c(=O)n2C	nt	-1.3%	nt	nt	nt
Cc1ccccc1/C=C/C(=O)c1ccc([N+](=O)[O-])o1	nt	1.4%	-8.8%	nt	-79.5*
COc1ccc(N(C(=O)c2snc(C(N)=O)c2N)C(C(=O)NCC2CCCO2)c2ccc(C)o2)cc1OC (stereo not given)	-6.6%	-1.8%	-14.0%	-10.0	-4.3
O=C(Nc1cc(Cl)ccc1Oc1ccccc1)C1=COCCO1	-21.3%	0.1%	-12.2%	-75.5*	8.4
COc1ccccc1CCNC(=O)c1ccc(OC)c(OC2CCN(C(C)C)CC2)c1	-4.6%[15.4 µM]	-0.4%	22.3%	-18.4	18.0
Cc1ccc(CNC(=O)C2CCC(CNS(=O)(=O)c3ccc(C)cc3)CC2)cc1 (stereo not given)	nt	2.3%	nt	-4.3	nt
CCc1nonc1NC(=O)c1oc2cc(C)c(C)cc2c1C	-3.2%	-1.5%	1.1%	12.3	-5.6
CCOP(=O)(Cc1ccc(C(C)(C)CC(C)=O)o1)OCC	6.1%	0.4%	-1.9%	7.4	-81.8*
CCOc1ccc(C(C)=O)cc1CSC(=N)N	5.9%	0.8%	6.3%	2.5	19.3
